Experimental data as given in PubChem BioAssay AID1159580 (chemical genetic matrix, 2015).
The whole screen tested about 5,500 compounds, of which about 2,000 (36%) were called active. About 18% were inconclusive and are not listed. Rule as the data show it: active = normalized growth mostly below about 0.91 (no sharp cut-off); inconclusive = no clear call, values can overlap the other calls; inactive = mostly above about 0.92. The list shows a part of the results.

Experiment: chemical genetic growth profiling, strain panel (AID 1159580);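 also: tested at 20 µM; growth read once vehicle control cultures reached saturation at 30 °C; 1 = growth at the plate median or of vehicle wells; lower values mean less growth of the strain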
Details: growth OD

Measured: normalized growth

CC[N+]1(C)CCCC(OC(=O)C(O)(c2ccccc2)c2ccccc2)C1 (stereo not given)
inactive: S. cerevisiae deletion strains, locus YJR066W, strain TOR1, hits give low values 0.954 | S. cerevisiae deletion strains, locus YKL009W, strain mrt4, hits give low values 1.01 | S. cerevisiae deletion strains, locus YKL068W, hits give low values 1.01 | S. cerevisiae deletion strains, locus YKL085W, strain MDH1 (second series), hits give low values 0.994 | S. cerevisiae deletion strains, locus YKL085W, strain MDH1, hits give low values 0.994 | S. cerevisiae deletion strains, locus YKL160W, strain elf1, hits give low values 1.01 | S. cerevisiae deletion strains, locus YKL190W, strain CNB1, hits give low values 1.01 | S. cerevisiae deletion strains, locus YKR001C, strain vps1, hits give low values 1.02 | S. cerevisiae deletion strains, locus YKR026C, strain gcn3, hits give low values 1.04 | S. cerevisiae deletion strains, locus YKR091W, strain srl3, hits give low values 1.02 | S. cerevisiae deletion strains, locus YLL001W, strain dnm1, hits give low values 1.01 | S. cerevisiae deletion strains, locus YLL026W, hits give low values 1.02 | S. cerevisiae deletion strains, locus YLL041C, strain sdh2, hits give low values 1.02 | S. cerevisiae deletion strains, locus YLR027C, strain aat2, hits give low values 1.01 | S. cerevisiae deletion strains, locus YLR039C, strain RIC1, hits give low values 1.03 | S. cerevisiae deletion strains, locus YLR058C, strain SHM2, hits give low values 1.01 | S. cerevisiae deletion strains, locus YLR102C, strain apc9, hits give low values 1 | S. cerevisiae deletion strains, locus YLR113W, strain HOG1, hits give low values 1.05 | S. cerevisiae deletion strains, locus YLR221C, strain rsa3, hits give low values 1.01 | S. cerevisiae deletion strains, locus YLR258W, strain gsy2, hits give low values 1.02 | S. cerevisiae deletion strains, locus YLR262C, strain YPT6 (second series), hits give low values 1.02 | S. cerevisiae deletion strains, locus YLR262C, strain YPT6, hits give low values 1.07 | S. cerevisiae deletion strains, locus YLR268W, strain sec22, hits give low values 1.01 | S. cerevisiae deletion strains, locus YLR320W, strain mms22, hits give low values 1.02 | S. cerevisiae deletion strains, locus YLR330W, strain CHS5, hits give low values 1.01 | S. cerevisiae deletion strains, locus YLR342W, strain FKS1 (second series), hits give low values 1.03 | S. cerevisiae deletion strains, locus YLR342W, strain FKS1, hits give low values 1.03 | S. cerevisiae deletion strains, locus YLR357W, strain rsc2, hits give low values 1.02 | S. cerevisiae deletion strains, locus YLR370C, strain arc18, hits give low values 1.03 | S. cerevisiae deletion strains, locus YLR371W, strain rom2, hits give low values 1.01 | S. cerevisiae deletion strains, locus YLR384C, strain iki3, hits give low values 1.02 | S. cerevisiae deletion strains, locus YLR418C, strain cdc73, hits give low values 1.03 | S. cerevisiae deletion strains, locus YML016C, strain PPZ1, hits give low values 1 | S. cerevisiae deletion strains, locus YML032C, strain rad52, hits give low values 1.02 | S. cerevisiae deletion strains, locus YML120C, strain ndi1, hits give low values 1.01 | S. cerevisiae deletion strains, locus YML124C, strain tub3, hits give low values 1.01 | S. cerevisiae deletion strains, locus YMR058W, strain fet3, hits give low values 1.02 | S. cerevisiae deletion strains, locus YMR078C, strain ctf18, hits give low values 0.998 | S. cerevisiae deletion strains, locus YMR125W, strain sto1, hits give low values 1.02 | S. cerevisiae deletion strains, locus YMR129W, hits give low values 1.03 | S. cerevisiae deletion strains, locus YMR205C, strain PFK2, hits give low values 1.03 | S. cerevisiae deletion strains, locus YMR223W, strain ubp8, hits give low values 1.03 | S. cerevisiae deletion strains, locus YMR231W, strain pep5, hits give low values 1.03 | S. cerevisiae deletion strains, locus YMR263W, strain SAP30, hits give low values 1.01 | S. cerevisiae deletion strains, locus YMR307W, strain GAS1, hits give low values 1.1 | S. cerevisiae deletion strains, locus YNL067W, strain RPL9B, hits give low values 1.01 | S. cerevisiae deletion strains, locus YNL071W, strain lat1, hits give low values 1.02 | S. cerevisiae deletion strains, locus YNL128W, strain TEP1, hits give low values 1.03 | S. cerevisiae deletion strains, locus YNL153C, strain GIM3, hits give low values 0.997 | S. cerevisiae deletion strains, locus YNL183C, strain NPR1, hits give low values 0.942 | S. cerevisiae deletion strains, locus YNL209W, strain ssb2, hits give low values 1.02 | S. cerevisiae deletion strains, locus YNL233W, strain BNI4, hits give low values 1.01 | S. cerevisiae deletion strains, locus YNL248C, strain rpa49, hits give low values 1.02 | S. cerevisiae deletion strains, locus YNL250W, strain rad50, hits give low values 1.01 | S. cerevisiae deletion strains, locus YNL271C, strain bni1, hits give low values 1.03 | S. cerevisiae deletion strains, locus YNL298W, strain CLA4, hits give low values 1.01 | S. cerevisiae deletion strains, locus YNL307C, strain MCK1, hits give low values 1.02 | S. cerevisiae deletion strains, locus YNL322C, strain KRE1 (second series), hits give low values 1.01 | S. cerevisiae deletion strains, locus YNL322C, strain KRE1, hits give low values 1.01 | S. cerevisiae deletion strains, locus YNR049C, strain mso1, hits give low values 1.02 | S. cerevisiae deletion strains, locus YNR052C, strain pop2, hits give low values 1.02 | S. cerevisiae deletion strains, locus YOL006C, strain TOP1, hits give low values 1 | S. cerevisiae deletion strains, locus YOL012C, strain htz1 0.812 | S. cerevisiae deletion strains, locus YOL147C, strain pex11, hits give low values 1.01 | S. cerevisiae deletion strains, locus YOR001W, strain rrp6, hits give low values 1.01 | S. cerevisiae deletion strains, locus YOR061W, strain CKA2, hits give low values 1.01 | S. cerevisiae deletion strains, locus YOR069W, strain VPS5, hits give low values 1.01 | S. cerevisiae deletion strains, locus YOR070C, strain gyp1, hits give low values 1.01 | S. cerevisiae deletion strains, locus YOR080W, strain dia2, hits give low values 1.01 | S. cerevisiae deletion strains, locus YOR083W, strain WHI5, hits give low values 1.01 | S. cerevisiae deletion strains, locus YOR106W, strain vam3, hits give low values 1.02 | S. cerevisiae deletion strains, locus YOR136W, strain idh2, hits give low values 1.01 | S. cerevisiae deletion strains, locus YOR144C, strain elg1, hits give low values 1.01 | S. cerevisiae deletion strains, locus YOR184W, strain ser1, hits give low values 1 | S. cerevisiae deletion strains, locus YOR231W, strain MKK1, hits give low values 1.03 | S. cerevisiae deletion strains, locus YOR265W, strain rbl2, hits give low values 1.01 | S. cerevisiae deletion strains, locus YOR270C, strain vph1, hits give low values 1.1 | S. cerevisiae deletion strains, locus YOR290C, strain snf2, hits give low values 1.01 | S. cerevisiae deletion strains, locus YOR316C, strain cot1, hits give low values 1.01 | S. cerevisiae deletion strains, locus YPL051W, strain arl3, hits give low values 1.01 | S. cerevisiae deletion strains, locus YPL078C, strain atp4, hits give low values 1.02 | S. cerevisiae deletion strains, locus YPL106C, strain sse1, hits give low values 1.02 | S. cerevisiae deletion strains, locus YPL240C, strain hsp82, hits give low values 1.04 | S. cerevisiae deletion strains, locus YPL256C, strain CLN2, hits give low values 1.04 | S. cerevisiae deletion strains, locus YPR119W, strain clb2, hits give low values 1.01 | S. cerevisiae deletion strains, locus YPR141C, strain kar3, hits give low values 1.01 | S. cerevisiae deletion strains, locus YPR163C, strain tif3, hits give low values 1.01 | S. cerevisiae deletion strains, locus YPR167C, strain met16, hits give low values 1.01 | S. cerevisiae deletion strains, strain wtn01, hits give low values 1.01 | S. cerevisiae strains, strain wild type, hits give low values 1.01
